Measurements: PubChem BioAssay (NCI)
The panel holds about 83,000 compounds, 20% with a hit somewhere; the sample as a whole holds those more often.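 Each cell line was grown in a 96-well plate and treated with one concentration of compound for 48 hours. Values below 10 were considered active.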 The source made the active and inactive calls.

Assays:
Experiment in all cases: NCI-60 one-dose screen, 48 h (100 = growth as untreated, 0 = no growth, -100 = all killed)
SK-MEL-2 melanoma = details: 10 µM unless noted
EKVX NSCLC = details: 10 µM
SN12C renal = details: 10 µM unless noted
UO-31 renal = details: 10 µM unless noted
TK-10 renal = details: 10 µM unless noted
ACHN renal = details: 10 µM unless noted
A498 renal = details: 10 µM unless noted
CCRF-CEM leukemia = details: 10 µM
MOLT-4 leukemia = details: 10 µM unless noted
SR leukemia = details: 10 µM unless noted
OVCAR-8 ovarian = details: 10 µM unless noted
OVCAR-5 ovarian = details: 10 µM unless noted
OVCAR-4 ovarian = details: 10 µM unless noted
SK-OV-3 ovarian = details: 10 µM unless noted
IGROV1 ovarian = details: 10 µM unless noted
OVCAR-3 ovarian = details: 10 µM unless noted
HS 578T breast = details: 10 µM unless noted
NCI/ADR-RES ovarian = details: 10 µM unless noted
RPMI-8226 leukemia = details: 10 µM unless noted

Measured: growth

COc1ccc(-c2nc(SCC(C)C)nc(Nc3ccc([N+](=O)[O-])cc3)c2C#N)cc1
inactive: SK-MEL-2 melanoma 105% | EKVX NSCLC 98.5% | SN12C renal 72% | UO-31 renal 79.7% | TK-10 renal 73% | ACHN renal 41.7% | A498 renal 89.8% | CCRF-CEM leukemia 78.1% | MOLT-4 leukemia 92.2% | SR leukemia 54.4% | OVCAR-8 ovarian 93.4% | OVCAR-5 ovarian 106% | OVCAR-4 ovarian 37.5% | SK-OV-3 ovarian 99.2% | IGROV1 ovarian 94.3% | OVCAR-3 ovarian 81.5% | HS 578T breast 90.4% | NCI/ADR-RES ovarian 101%

O=C1/C(=C\c2cn(-c3nc(N4CCOCC4)nc(N4CCOCC4)n3)c3ccccc23)c2ccccc2N1c1c(Cl)cccc1Cl
active: A498 renal -43.7% | SK-OV-3 ovarian 7.66%
inactive: SK-MEL-2 melanoma 74% | EKVX NSCLC 61% | SN12C renal 64.8% | UO-31 renal 24.6% | TK-10 renal 60% | ACHN renal 72.7% | CCRF-CEM leukemia 64.5% | MOLT-4 leukemia 60.5% | RPMI-8226 leukemia 60.1% | OVCAR-8 ovarian 76.1% | OVCAR-5 ovarian 52.1% | OVCAR-4 ovarian 65.1% | OVCAR-3 ovarian 69.6% | HS 578T breast 27.9% | NCI/ADR-RES ovarian 72.4%

O=c1oc2ccc3ccccc3c2cc1-c1ccnc2[nH]c(=S)[nH]c(=O)c12
inactive: SK-MEL-2 melanoma 104% | EKVX NSCLC 101% | SN12C renal 93.1% | UO-31 renal 66.5% | TK-10 renal 143% | ACHN renal 107% | A498 renal 107% | CCRF-CEM leukemia 82.6% | MOLT-4 leukemia 87.4% | SR leukemia 82.7% | RPMI-8226 leukemia 89.1% | OVCAR-8 ovarian 99.8% | OVCAR-5 ovarian 112% | OVCAR-4 ovarian 117% | SK-OV-3 ovarian 93.1% | IGROV1 ovarian 104% | OVCAR-3 ovarian 107% | HS 578T breast 107% | NCI/ADR-RES ovarian 94.8%

O=C1N/C(=N\c2nnc(-c3ccc(O)cc3)s2)S/C1=C\c1ccccc1O
inactive: SK-MEL-2 melanoma 103% | EKVX NSCLC 101% | SN12C renal 93.2% | UO-31 renal 72.4% | TK-10 renal 97.9% | ACHN renal 97.8% | A498 renal 107% | CCRF-CEM leukemia 95.8% | MOLT-4 leukemia 100% | SR leukemia 99.4% | RPMI-8226 leukemia 101% | OVCAR-8 ovarian 96.8% | OVCAR-5 ovarian 93.7% | OVCAR-4 ovarian 88.2% | SK-OV-3 ovarian 112% | IGROV1 ovarian 99.1% | OVCAR-3 ovarian 93.2% | HS 578T breast 90.3% | NCI/ADR-RES ovarian 97.8%

COc1ccc(/C=C(/C(=O)N2CCN(c3ccc(C)cc3)CC2)c2cc(OC)c(OC)c(OC)c2)cc1N
inactive: SK-MEL-2 melanoma 23.7% | EKVX NSCLC 45.5% | SN12C renal 28.8% | UO-31 renal 51.2% | TK-10 renal 76.7% | ACHN renal 30.5% | CCRF-CEM leukemia 13.4% | MOLT-4 leukemia 17.5% | SR leukemia 11.3% | RPMI-8226 leukemia 12.8% | OVCAR-8 ovarian 21.6% | OVCAR-5 ovarian 27.1% | OVCAR-4 ovarian 43.9% | SK-OV-3 ovarian 26.2% | IGROV1 ovarian 24.7% | HS 578T breast 32.6% | NCI/ADR-RES ovarian 13.7%
active: A498 renal -11.1% | OVCAR-3 ovarian -27.8%

O=C(/C=C/c1c[nH]c2ccccc12)c1cc2ccccc2o1
inactive: SK-MEL-2 melanoma 105% | EKVX NSCLC 84.4% | SN12C renal 101% | UO-31 renal 60.2% | TK-10 renal 140% | ACHN renal 103% | A498 renal 102% | CCRF-CEM leukemia 36.3% | MOLT-4 leukemia 75.3% | SR leukemia 41.1% | OVCAR-8 ovarian 99.3% | OVCAR-5 ovarian 101% | OVCAR-4 ovarian 101% | SK-OV-3 ovarian 103% | IGROV1 ovarian 88.2% | OVCAR-3 ovarian 93.3% | HS 578T breast 100% | NCI/ADR-RES ovarian 99.9%

COc1ccc(-c2cn3ccnc3c(-c3ccc4ncn(C5CCCCC5)c4c3)n2)cc1
inactive: EKVX NSCLC 43.4% | SN12C renal 36.4% | UO-31 renal 38.5% | TK-10 renal 81.5% | ACHN renal 39% | MOLT-4 leukemia 17.2% | OVCAR-8 ovarian 28.8% | OVCAR-5 ovarian 41.2% | OVCAR-4 ovarian 53.4% | SK-OV-3 ovarian 25.7% | IGROV1 ovarian 46.6% | HS 578T breast 20% | NCI/ADR-RES ovarian 12.8%
active: SK-MEL-2 melanoma 5.74% | A498 renal -12.3% | CCRF-CEM leukemia 6.73% | SR leukemia 8.27% | RPMI-8226 leukemia 4.37% | OVCAR-3 ovarian -26.5%

NNC(=S)N1N=C(c2cc3ccccc3o2)CC1c1c[nH]c2ccccc12 (configuration not stated)
inactive: SK-MEL-2 melanoma 60.1% | EKVX NSCLC 35.2% | SN12C renal 56.9% | UO-31 renal 24% | TK-10 renal 80.1% | ACHN renal 24% | A498 renal 90.2% | MOLT-4 leukemia 10.2% | SR leukemia 27.2% | RPMI-8226 leukemia 28% | OVCAR-8 ovarian 38.8% | OVCAR-5 ovarian 80.4% | OVCAR-4 ovarian 28.6% | SK-OV-3 ovarian 86.2% | IGROV1 ovarian 35.3% | OVCAR-3 ovarian 20% | HS 578T breast 63.8% | NCI/ADR-RES ovarian 30.7%
active: CCRF-CEM leukemia 7.46%

CCOC(=O)C1=NN(c2ccccc2)C2=NC(=O)/C(=C\c3cn(-c4ccccc4)nc3-c3cc4ccccc4o3)C(=O)N12
inactive: SK-MEL-2 melanoma 99.3% | EKVX NSCLC 90.2% | SN12C renal 94.3% | UO-31 renal 68.5% | TK-10 renal 161% | ACHN renal 94.8% | A498 renal 112% | CCRF-CEM leukemia 95.8% | MOLT-4 leukemia 96.3% | SR leukemia 98% | RPMI-8226 leukemia 83% | OVCAR-8 ovarian 100% | OVCAR-5 ovarian 106% | OVCAR-4 ovarian 103% | SK-OV-3 ovarian 97.6% | IGROV1 ovarian 89.1% | OVCAR-3 ovarian 103% | HS 578T breast 97.9% | NCI/ADR-RES ovarian 106%

CCNc1nnc(COc2ccc(CNC(=O)CCCC/C=C/C(C)C)cc2OC)o1
inactive: SK-MEL-2 melanoma 104% | EKVX NSCLC 96.7% | SN12C renal 104% | UO-31 renal 84.2% | TK-10 renal 107% | ACHN renal 101% | A498 renal 109% | CCRF-CEM leukemia 97.5% | MOLT-4 leukemia 104% | SR leukemia 89% | RPMI-8226 leukemia 95.5% | OVCAR-8 ovarian 106% | OVCAR-5 ovarian 103% | OVCAR-4 ovarian 103% | SK-OV-3 ovarian 91.5% | IGROV1 ovarian 103% | OVCAR-3 ovarian 106% | HS 578T breast 98.6% | NCI/ADR-RES ovarian 102%

[2H]c1nc(=Nc2cc(NC(=O)C=C)c(N(C)CCN(C)C)cc2OC)[nH]c(-c2cn(C([2H])([2H])[2H])c3ccccc23)c1[2H]
active: SR leukemia -13.7% | SK-OV-3 ovarian 3.49%
inactive: SK-MEL-2 melanoma 55.8% | EKVX NSCLC 39.7% | SN12C renal 35.3% | UO-31 renal 24.2% | TK-10 renal 26.8% | ACHN renal 23.3% | A498 renal 36.7% | CCRF-CEM leukemia 18.4% | MOLT-4 leukemia 13.3% | RPMI-8226 leukemia 19% | OVCAR-8 ovarian 53.3% | OVCAR-5 ovarian 54.2% | OVCAR-4 ovarian 57.6% | OVCAR-3 ovarian 50.6% | HS 578T breast 63.7% | NCI/ADR-RES ovarian 39.1%

C=CCSc1nnc(COc2ccc3c(C)c(Cc4ccccc4)c(=O)oc3c2C)o1
inactive: SK-MEL-2 melanoma 95.9% | EKVX NSCLC 108% | SN12C renal 95.2% | UO-31 renal 80% | TK-10 renal 109% | ACHN renal 97.5% | A498 renal 110% | CCRF-CEM leukemia 95.1% | MOLT-4 leukemia 96% | SR leukemia 77.7% | RPMI-8226 leukemia 99.9% | OVCAR-8 ovarian 97.6% | OVCAR-5 ovarian 104% | OVCAR-4 ovarian 96.1% | SK-OV-3 ovarian 108% | IGROV1 ovarian 112% | OVCAR-3 ovarian 108% | HS 578T breast 94.5% | NCI/ADR-RES ovarian 98%

COc1ccccc1Nc1nnc(COc2ccc(CNC(=O)CCCC/C=C/C(C)C)cc2OC)o1
inactive: SK-MEL-2 melanoma 102% | EKVX NSCLC 85% | SN12C renal 105% | UO-31 renal 75.2% | TK-10 renal 103% | ACHN renal 95.7% | A498 renal 103% | CCRF-CEM leukemia 92% | MOLT-4 leukemia 76.7% | SR leukemia 76.1% | RPMI-8226 leukemia 70.7% | OVCAR-8 ovarian 101% | OVCAR-5 ovarian 89.7% | OVCAR-4 ovarian 101% | SK-OV-3 ovarian 107% | IGROV1 ovarian 97.8% | OVCAR-3 ovarian 89.6% | HS 578T breast 98% | NCI/ADR-RES ovarian 89.8%

O=C(/C=C1\C(=O)N(Cc2ccc([N+](=O)[O-])cc2)c2ccccc21)c1ccc(OCCN2CCCCC2)cc1
active: SK-MEL-2 melanoma -29.1% | EKVX NSCLC 1.78% | SN12C renal -67% | UO-31 renal -97.1% | TK-10 renal -81.4% | ACHN renal -98.6% | MOLT-4 leukemia -26.5% | SR leukemia -27.9% | RPMI-8226 leukemia -36% | OVCAR-8 ovarian 0.287% | OVCAR-5 ovarian -40.6% | OVCAR-4 ovarian -58.8% | IGROV1 ovarian -49.3% | OVCAR-3 ovarian -93.8% | HS 578T breast 6.94% | NCI/ADR-RES ovarian 6.18%
inactive: A498 renal 56.6% | SK-OV-3 ovarian 85%

COc1ccc(C2=NN(C(=O)c3cc(-c4ccc(C)cc4)nc4ccccc34)C(c3cc(-c4ccccc4)nn3-c3ccccc3)C2)cc1 (configuration not stated)
inactive: SK-MEL-2 melanoma 94.9% | EKVX NSCLC 99.6% | SN12C renal 97.7% | UO-31 renal 79.8% | TK-10 renal 113% | ACHN renal 98.6% | A498 renal 91% | CCRF-CEM leukemia 81.5% | MOLT-4 leukemia 84.7% | SR leukemia 89.5% | OVCAR-8 ovarian 93.3% | OVCAR-5 ovarian 102% | OVCAR-4 ovarian 93.3% | SK-OV-3 ovarian 112% | IGROV1 ovarian 98.3% | OVCAR-3 ovarian 84.4% | HS 578T breast 95.8% | NCI/ADR-RES ovarian 92.5%

CC[C@H](Nc1ncnc2nc[nH]c12)c1nc2cccc(NCc3ccc(C(=O)NO)nc3)c2c(=O)n1-c1ccccc1
inactive: SK-MEL-2 melanoma 55.6% | EKVX NSCLC 77.1% | SN12C renal 38.9% | UO-31 renal 87.1% | TK-10 renal 58.9% | ACHN renal 97% | A498 renal 54.2% | CCRF-CEM leukemia 19.6% | MOLT-4 leukemia 15% | SR leukemia 11.6% | OVCAR-8 ovarian 36.9% | OVCAR-5 ovarian 84.9% | OVCAR-4 ovarian 70.4% | SK-OV-3 ovarian 80.8% | IGROV1 ovarian 30.9% | OVCAR-3 ovarian 41.5% | HS 578T breast 13.8% | NCI/ADR-RES ovarian 106%
active: RPMI-8226 leukemia 6.61%
